In all, about 360,000 compounds went through this assay and about 25,000 (6.9%) were called active. Entries that show only a call come without a potency. Inconclusive results (about 9%) are left out. The call rests on the fitted dose curve; in most records, active means well fitted inhibition curve with a large enough effect; inconclusive means small, poorly fitted or top-dose-only effect; inactive means flat fitted curve, though single readings scatter. For the sample, actives were picked, then their nearest neighbours and some compounds at random.
Potency means the concentration at half of the fitted maximal effect.

Chain of Luciferin 4-monooxygenase (Photinus pyralis) (P08659 whole entry, looked up): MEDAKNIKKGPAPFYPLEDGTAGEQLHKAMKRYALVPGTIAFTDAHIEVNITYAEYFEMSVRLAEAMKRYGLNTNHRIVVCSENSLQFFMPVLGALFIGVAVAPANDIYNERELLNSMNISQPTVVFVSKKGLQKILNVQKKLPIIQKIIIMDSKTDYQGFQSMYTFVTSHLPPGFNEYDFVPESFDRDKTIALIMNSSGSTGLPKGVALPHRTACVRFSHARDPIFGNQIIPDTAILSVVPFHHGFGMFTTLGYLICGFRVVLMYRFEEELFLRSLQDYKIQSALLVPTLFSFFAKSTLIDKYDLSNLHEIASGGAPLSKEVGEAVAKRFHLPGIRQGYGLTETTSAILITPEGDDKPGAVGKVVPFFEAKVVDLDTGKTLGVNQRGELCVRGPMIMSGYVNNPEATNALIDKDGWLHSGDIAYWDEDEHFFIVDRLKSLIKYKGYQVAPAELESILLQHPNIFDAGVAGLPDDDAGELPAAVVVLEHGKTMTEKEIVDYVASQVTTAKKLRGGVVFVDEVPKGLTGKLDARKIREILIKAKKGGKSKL

The experiment concerns the target Luciferin 4-monooxygenase (Photinus pyralis) (UniProt P08659). Kind of experiment: qHTS profiling assay for firefly luciferase inhibitor/activator using purifed enzyme and Km concentrations of substrates (counterscreen for miR-21 project). Further: nearly all actives have a fitted effect of over 55% in size. To be noted: purified FLuc, luminescence inhibition; series mostly up to 57.5 µM. The method, boiled down: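 Purified P. pyralis luciferase, 10 nM final, with Km-level 10 uM D-luciferin and 10 uM ATP in 50 mM Tris acetate pH 7.5, 10 mM Mg acetate, 0.01% Tween-20, 0.05% BSA; 6-point qHTS titration about 60 µM downward; luminescence read.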
Background: qHTS replaces the single test concentration by a dilution series.
`Cc1ccc(OCC(=O)Nc2ccc(Cl)c(-c3nc4ccccc4[nH]3)c2)cc1C`: the Potency result was “inactive”. In the case of `Cc1nc2ccccc2c(=O)n1NC(=O)c1ccccc1` it was “inactive”. Then `O=C(Nc1ccccc1)Nc1ccccc1C(=O)NCc1ccco1`, with 15.1 µM (active); and `CN(C)c1nc(NN)nc(Nc2ccc(F)cc2)n1`, with “inactive”. In the case of `O=S(=O)(NCC(c1ccccc1)N1CCc2ccccc21)c1ccccc1` (configuration not stated) it was “inactive”.

In the case of `Cc1cc(NC(=O)COc2ccc(Cl)cc2Cl)n(CCC#N)n1`, the Potency is 19 µM (active).

As for `CCN(C(=O)Cn1cc(S(=O)(=O)N2CCN(c3ccccc3F)CC2)c2ccccc2c1=O)c1ccc(C)c(C)c1`, the Potency entry is “inactive”. Consider `COc1cccc(C2C(C(=O)Nc3ccc(C)cc3C)=C(C)Nc3c(C(=O)Nc4ccccc4)cnn32)c1` (configuration not stated), for which the Potency entry is “inactive”.

In the case of `CC1CCN(C(=S)c2ccc(-c3ccc(Cl)cc3Cl)o2)CC1`, the Potency is 12 µM (active).

In the case of `COc1cccc2sc(N(CCCN(C)C)C(=O)C(c3ccccc3)c3ccccc3)nc12`, the Potency result is “inactive”. On to `Cc1cc(C)c(NC(=O)c2cc3sc(Cl)cc3n2C)c(C)c1`, for which the Potency result was “inactive”. In the case of `COc1ccc(OC)c2sc(N3CCN(C(=O)C4COc5ccccc5O4)CC3)nc12` (configuration not stated) it was “inactive”; in that of `O=C(Nc1ccccc1)c1cc2ccccc2[nH]1`, 9.53 µM (active). In the case of `O=C(CCNS(=O)(=O)c1ccccc1)NCCSc1ccc(Br)cc1` it was “inactive”; in that of `CCOc1cccc(CC(=O)N2CCc3c([nH]c4ccccc34)C2c2ccc(F)cc2)c1OCC` (configuration not stated), “inactive”. In the case of `Cc1ccc(-n2c(SCC(=O)c3ccccc3)nc3c([nH]c4ccccc43)c2=O)cc1` it was “inactive”. Regarding `Nc1cccc(S(=O)(=O)Nc2ccc(SC(F)F)cc2)c1`, the Potency entry was “inactive”.

`CCc1ccc(NC(=O)CCNS(=O)(=O)c2cccs2)cc1`: the Potency entry was “inactive”. Then `COc1ccc(CNC(=O)CN(Cc2ccccc2Cl)C(=O)c2csnn2)cc1`, with “inactive”. Take `Cc1ccc(C)c(OCC(=O)Nc2sc3c(c2C#N)CCCC3)c1C`: the Potency result is “inactive”. With `COc1ccccc1C(=O)Nn1cnnc1`, the Potency entry was “inactive”.

In the case of `COc1ccc(-n2cnnc2SCC(=O)Nc2cccc(S(N)(=O)=O)c2)cc1`, the Potency entry is “inactive”.

On to `Cc1cccc(C(=O)c2cccc(C)c2)c1`, for which the Potency entry was “inactive”. In the case of `CCOC(=O)c1c(S(=O)(=O)N2CCCC(C(=O)NCc3ccc(F)cc3)C2)c(C)n(CC)c1C` (configuration not stated) it was “inactive”.

With `C=CCn1c(SCC(N)=O)nnc1-c1cc2c(s1)CCC(CC)C2` (configuration not stated), the Potency is 7.57 µM (active). Then `Cc1ccc(Nc2nnc(-c3ccc(C)c(S(=O)(=O)N4CCCCC4)c3)c3ccccc23)cc1`, with “inactive”; and `CC(=O)NC12CC3CC(C1)CC(C(=O)N1CCN(C(=O)c4ccco4)CC1)(C3)C2`, with “inactive”. Then `COc1cc(Cl)c(C)cc1NC(=O)CSc1nnc(-c2ccco2)n1CC(C)C`, with “inactive”; and `NS(=O)(=O)c1ccc(CCNC(=O)COC(=O)COc2cccc(C(F)(F)F)c2)cc1`, with “inactive”. In the case of `CCc1sc(C(=O)N2CCN(CC(=O)Nc3cccc(F)c3)CC2)cc1C` it was 13.5 µM (active). Take `CCC(C(=O)Nc1cccc(-c2nc3cccnc3s2)c1C)c1ccccc1` (configuration not stated): the Potency entry was “inactive”. In the case of `CCC1(CC)NC(=O)N(CC(=O)OCC(=O)c2cc(C)c(C)cc2C)C1=O` it was “inactive”. On to `Cc1ccc(C)c(NC(=O)C(c2ccccc2)N2CCN(CC(=O)NC3CC3)CC2)c1` (configuration not stated), for which the Potency result was “inactive”.

For the compound `COc1ccc(OC)c(CNC(=O)Cn2nc(C)c3c(C)n(-c4ccc(C)cc4)nc3c2=O)c1`, the Potency result was “inactive”. In the case of `COc1ccc(-c2onc(C)c2-c2ccc3c(c2)OCCO3)c(O)c1` it was “inactive”; in that of `N/C(=N\OC(=O)c1cc(-c2ccccc2)nc2ccccc12)c1ccncc1`, 21.3 µM (active); in that of `O=C(NCC1CCCO1)c1cc2c([nH]c3ccccc32)c(-c2ccc(F)cc2)n1` (configuration not stated), “inactive”. Then `O=C(Nc1ccc(CN2CCOCC2)cc1)c1cc(Cl)ccc1Cl`, with “inactive”; and `O=C(/C=C/c1cccs1)c1cc(Cl)ccc1OC(=O)N1CCOCC1`, with “inactive”; and `Cc1ccc(S(=O)(=O)NC(=O)COc2ccccc2C)cc1`, with “inactive”.

Turning to `S=C(NCc1ccc2c(c1)OCO2)NCc1ccco1`, the Potency entry is “inactive”. Then `O=C(N/N=C/c1ccc([N+](=O)[O-])cc1)C(=O)N1CCCC1`, with “inactive”. Then `Cc1ccc(-c2nn(-c3ccccc3)cc2CN(Cc2ccccc2)C(=O)CCC(=O)O)o1`, with “inactive”; and `Cc1ccc(Nc2nc(Cl)c(C=O)s2)cc1`, with 12 µM (active); and `CCOC(=O)C1CCN(C(=O)CSc2c3c(nc4ccc(Cl)cc24)CCCC3)CC1`, with “inactive”. In the case of `CN1C(=O)/C(=C/c2ccco2)SC1=Nc1cccc(C(=O)O)c1`, the Potency result was “inactive”. Consider `O=C(Cc1nc2ccccc2[nH]c1=O)c1ccc(Cl)cc1`, for which the Potency was 0.757 µM (active). Then `CC1=C(c2ccc(C)cc2)S(=O)(=O)NC1=NCCCN1CCN(c2cc(C)ccc2C)CC1`, with “inactive”; and `O=C(Nc1cn(-c2ccccc2)nc1-c1ccccc1)c1ccccc1`, with 15.1 µM (active); and `Cc1cc(C)cc(NC(=O)CSc2nc3nccnc3c(=O)n2CCc2c[nH]c3ccccc23)c1`, with “inactive”. In the case of `Cc1ccnc(NC(=O)CCNS(=O)(=O)c2ccc(C)c(C)c2)c1` it was 4.78 µM (active); in that of `Cc1cc(C)c(NC(=O)CS(=O)CC(=O)Nc2cccnc2)c(C)c1` (configuration not stated), “inactive”. In the case of `CCOC(=O)N1CCc2c(sc3c2C(=O)NC(c2ccccc2F)N3)C1` (configuration not stated) it was “inactive”; in that of `COc1ccc(NC(=O)CSc2nccn2Cc2ccc3c(c2)OCO3)cc1`, “inactive”.

Consider `Cc1cccc(-n2c(SCC(N)=O)nc3c(oc4ccccc43)c2=O)c1`, for which the Potency result was “inactive”.

`CCOC(=O)c1c(C)nc2c(c1C)c(=O)oc1ccccc12`: the Potency is 16.9 µM (active). In the case of `Cc1ccc(C)c(N2CCN(S(=O)(=O)c3ccc4c(c3)C(C(C)C)C(=O)N4)CC2)c1` (configuration not stated) it was “inactive”. In the case of `CCC1CCCCN1S(=O)(=O)c1ccc(NC(=O)c2cc(=O)c3ccccc3o2)cc1` (configuration not stated), the Potency entry was “inactive”. In the case of `COc1ccc(C(=O)C2CCCN(S(=O)(=O)c3cccc(C)c3)C2)c(C)c1` (configuration not stated) it was “inactive”; in that of `O=C(NCCCN1CCOCC1)c1cc(-c2ccccc2F)no1`, “inactive”; in that of `COc1ccc(/C=N/NC(=O)Nc2ccc3nsnc3c2)c(OC)c1`, “inactive”. Then `CCOc1cccc(NC(=O)CC#N)c1`, with “inactive”; and `Cc1cc(OCC(=O)NCC2(N(C)C)CCCCC2)cc(C)c1Cl`, with “inactive”; and `CCC(C(=O)OCC(=O)Nc1ccc(C(=O)Nc2ccc(OC)cc2)cc1)c1ccccc1` (configuration not stated), with “inactive”. Then `COC(=O)c1scc(S(=O)(=O)C(C)(C)C)c1-n1cccc1`, with “inactive”. On to `Cc1cn(C)c(CC(=O)NCc2ccccc2)c1C(=O)O`, for which the Potency result was “inactive”. Then `Nn1c(SCC(=O)Nc2nccs2)nnc1-c1ccco1`, with “inactive”. In the case of `COc1ccc(N2C(=O)CSC23C(=O)N(Cc2cccc(F)c2)c2ccccc23)cc1Cl` (configuration not stated) it was “inactive”; in that of `O=C(/C=C/c1ccccc1Cl)Nc1ccc(S(=O)(=O)Nc2ncccn2)cc1`, 13.5 µM (active); in that of `COC(=O)c1ccc(CSc2nc3ccccc3c(=O)n2-c2cccc(OC)c2)o1`, “inactive”. In the case of `CCS(=O)(=O)N1CCc2cc(C(=O)N3CCN(c4ccccc4OC)CC3)ccc21` it was “inactive”; in that of `Cn1c(=O)n(C)c2cc(S(=O)(=O)Nc3ccc(F)cc3)ccc21`, “inactive”; in that of `O=C(c1ccco1)N1CCN(C(=O)c2cc(-c3ccccc3F)no2)CC1`, 13.5 µM (active). As to `Cc1ccc(C)c(OCCC(=O)Nc2cccc(S(=O)(=O)N3CCCC3)c2)c1`, the Potency entry was “inactive”. Turning to `Cn1c(CC(=O)NNC(=O)c2ccccc2F)nc2ccccc21`, the Potency result was “inactive”.

Consider `O=C(NC(=S)NC1CCCCC1)c1ccc(Cl)cc1`, for which the Potency entry was “inactive”. In the case of `CC(NC(=O)c1ccc(S(=O)(=O)Nc2ccccc2)cc1)c1ccc(S(N)(=O)=O)cc1` (configuration not stated) it was “inactive”; in that of `Cc1ccccc1-c1nc(SCC(=O)N(C)c2ccccc2)c2c(=O)n(C)c(=O)n(C)c2n1`, “inactive”; in that of `CCOC(=O)c1c(NC(=O)/C=C/c2ccco2)sc(C)c1C`, “inactive”. In the case of `Oc1ccc(C2Nc3cccc4cccc(c34)N2)cc1` it was 16.9 µM (active); in that of `COc1cccc(CNC(=O)C2CCC(CNS(=O)(=O)c3cccs3)CC2)c1` (configuration not stated), “inactive”.

With `N#Cc1nc(-c2cccc3ccccc23)oc1N`, the Potency result was “inactive”. In the case of `Cc1cc(C)cc(NC(=O)C(c2ccccc2)N2CCN(CC(=O)N3CCCC3)CC2)c1` (configuration not stated) it was “inactive”. Then `CCCNC(=O)CCC(=O)N1Cc2ccccc2Oc2ncccc21`, with “inactive”; and `Cc1ccc(C)c(-n2cc(CN3CCN(C(=O)c4ncn[nH]4)CC3)c(-c3ccccc3)n2)c1`, with “inactive”; and `O=C(/C=C/c1ccccc1)c1ccccc1O`, with 3.38 µM (active). In the case of `Cc1ccc(-c2csc(-c3cc(C)on3)n2)cc1` it was 8.49 µM (active). On to `CC1(C)O[C@@H]2[C@H](O1)[C@@H](COS(=O)(=O)O)O[C@H]2n1cnc2c(=O)[nH]cnc21`, for which the Potency result was “inactive”.

For `CCOc1cccc(/C=N/N2C(=O)CSC2=S)c1O`, the Potency is 21.3 µM (active).

Take `CC(C)CNS(=O)(=O)c1ccc(C(=O)Nc2ccc3c(c2)OCO3)cc1`: the Potency entry is “inactive”. In the case of `COc1cc(C)c(C)cc1S(=O)(=O)N1CCCc2ccccc21` it was “inactive”; in that of `CN1CCN(C(=O)/C(=C\c2ccc3c(c2)OCO3)NC(=O)c2cccs2)CC1`, “inactive”; in that of `C=CCc1c(C)nc2cc(-c3ccccc3)[nH]n2c1=O`, 6.01 µM (active). Regarding `CC(C)c1ccc(NC(=O)Cn2nnc(C(=O)NCCc3ccccc3)c2N)cc1`, the Potency entry was “inactive”.

In the case of `CN(C)Cc1c(C#N)c2ccccc2n1C`, the Potency entry was “inactive”. In the case of `O=C(CSc1nc(=O)n(Cc2cccnc2)c2c1CCC2)Nc1ccc(F)cc1F` it was “inactive”.

`Cc1ccc(-c2nn(-c3ccccc3)cc2/C=N/NC(=O)c2ccc3c(c2)OCO3)cc1`: the Potency is 4.26 µM (active). As for `O=C(CSc1ncnc2scc(-c3ccccc3)c12)NCc1ccc2c(c1)OCO2`, the Potency entry is “inactive”.

Turning to `CCOc1cccc(/C=N/NC(=S)NCCN2CCOCC2)c1O`, the Potency entry was “inactive”. `Cc1cccc(NC(=O)c2cccnc2Cl)n1`: the Potency result is “inactive”. Then `Cc1ccc(-c2cn3cc(C)ccc3n2)cc1`, with 0.107 µM (active); and `Cc1cc(-n2nc(C)cc2C)n2nc(C)c(-c3ccccc3)c2n1`, with “inactive”.

The values above are taken from PubChem BioAssay AID588342 (National Center for Advancing Translational Sciences (NCATS), 2011).
